Source: PubChem BioAssay
Calls of active or inactive are those of the source. No rule for the calls is given here.

Each compound was assayed against Pantothenate synthetase (Mycobacterium tuberculosis (strain ATCC 25618 / H37Rv)) (UniProt P9WIL5) (assay: Coupled enzyme confirmation of inhibitors against recombinant Mtb PanC (AID 375;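 also: 0% = full reaction with vehicle and 100% = no enzyme background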)). Conditions: coupled enzyme assay; at 10 µM, active compounds read high.
Chain of Pantothenate synthetase (Mycobacterium tuberculosis (strain ATCC 25618 / H37Rv)) (P9WIL5 whole entry, looked up): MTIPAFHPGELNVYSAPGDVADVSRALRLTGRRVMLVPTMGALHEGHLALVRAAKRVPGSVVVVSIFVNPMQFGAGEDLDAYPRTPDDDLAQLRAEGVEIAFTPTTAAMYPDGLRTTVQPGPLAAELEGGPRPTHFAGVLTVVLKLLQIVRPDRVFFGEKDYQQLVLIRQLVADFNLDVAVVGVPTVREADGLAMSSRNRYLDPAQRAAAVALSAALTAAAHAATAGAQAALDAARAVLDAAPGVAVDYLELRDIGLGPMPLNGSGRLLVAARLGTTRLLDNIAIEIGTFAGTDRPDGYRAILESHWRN

SMILES	inhibition
Oc1ccc(/C=C/c2cc(O)cc(O)c2)cc1	0% (inactive)
CCOC(=O)c1cc2c(=O)n3cccc(C)c3nc2n(CCc2ccccc2)c1=N	0% (inactive)
CCn1c(CCNC(=O)c2cccs2)nnc1SCC(=O)c1ccc(OC)cc1	0% (inactive)
C=CC(O)(C#CCN(CC)CC)c1ccccc1 (stereo not given)	3% (inactive)
CCc1cc2c(=O)c(-c3nc4ccccc4[nH]3)coc2c(CN2CCC(C)CC2)c1O	4% (inactive)
CCOC(=O)c1nn(-c2sc(C(=O)OC)c(C)c2C(=O)OC)cc1O	18% (inactive)
COC(=O)Cn1cnc2sc(C)c(S(=O)(=O)N3CCC(C)CC3)c2c1=O	4% (inactive)
CC1=C(C(N)=O)C(c2cccnc2)n2nc(SCc3ccccc3Cl)nc2N1 (stereo not given)	0% (inactive)
Cc1oc(-c2cccc(Cl)c2)nc1CN1CCC(C(=O)N2CCN(c3ccccc3F)CC2)CC1	2% (inactive)
COc1ccc(NC(=O)c2cnc3n(c2=O)CCS3)cc1OC	0% (inactive)
COCCN(CC(=O)NCc1ccccc1)C(=O)CCC(=O)Nc1ccccn1	0% (inactive)
Cc1ccc(S(=O)(=O)N2CCN(c3nc(C(C)C)c4c(c3C#N)CC(C)(C)OC4)CC2)cc1	0% (inactive)
CCCN(CCC)S(=O)(=O)c1ccc(C(=O)O)cc1	0% (inactive)
Cc1nc2sc(C(c3cccc(F)c3)N3CCN(C(=O)c4ccco4)CC3)c(O)n2n1 (stereo not given)	0% (inactive)
CCOC(OCC)P(=O)(C(C)C)C(C)C	0% (inactive)
Cc1ccc2cc(CN(CC3CCCO3)S(=O)(=O)c3ccc4c(c3)OCCO4)c(=O)[nH]c2c1C (stereo not given)	2% (inactive)
C=CCN=C1SCC(=O)N1S(=O)(=O)c1ccc(C)cc1	0% (inactive)
CCc1cc(C)cc(OCCNC(=O)c2ncn[nH]2)c1	7% (inactive)
O=C(Cn1cnc2ccccc2c1=O)NCCC(=O)N1CCN(c2ccccc2)CC1	0% (inactive)
O=C(O)c1ccc(-n2nnnc2Oc2ccccc2C(=O)N2CCOCC2)cc1	4% (inactive)

SMILES	inhibition
N#CC1=C(N)OC2=C(CCC/C2=C/c2ccoc2)C1c1ccoc1 (stereo not given)	2% (inactive)
CC(C)(C)n1ncc2c(=O)n(CC(=O)NCCc3ccccc3)cnc21	4% (inactive)
COc1ccc2c(c1)CCc1c(C(=O)N3CCCc4ccccc43)noc1-2	4% (inactive)
O=S1(=O)C=C(Oc2ccc(F)cc2)c2ccccc21	4% (inactive)
CC(C[N+](C)(C)C)OC(N)=O (stereo not given)	0% (inactive)
Cn1c(=O)[nH]c(=O)c2c1nc(NC1CCCCC1)n2CC(=O)NC1CCCCC1	0% (inactive)
CCOc1ccccc1OCCn1nnc2ccccc21	4% (inactive)
CCOC(=O)c1sc(N)c(C(=O)OCC)c1COC(=O)C1CC(=O)N(Cc2ccco2)C1 (stereo not given)	6% (inactive)
COc1ccc(C2CC(c3ccco3)n3ncnc3N2)cc1 (stereo not given)	4% (inactive)
CCOc1ccc(S(=O)(=O)Nc2ccccc2C(=O)Nc2ccccc2N2CCOCC2)cc1	1% (inactive)
COc1cccc2cc(C(=O)n3ccc(C)n3)c(=O)oc12	1% (inactive)
Cc1cc(C(=O)OCC(=O)N2c3ccccc3CC2C)c(C)o1 (stereo not given)	3% (inactive)
COc1ccccc1N=Cc1nc(-c2ccccc2)oc1OC(C)=O	0% (inactive)
CC1=C(C)CC2C(=O)N(c3cccc4ccccc34)C(=O)C2C1 (stereo not given)	0% (inactive)
COc1cccc(/C(O)=C2/C(=O)C(=O)N(CCN3CCOCC3)C2c2cccnc2)c1 (stereo not given)	1% (inactive)
CNCCCC12CCC(c3ccccc31)c1ccccc12	0% (inactive)
CC(=O)Nc1ccccc1O	9% (inactive)
Cc1cc(NC(c2cccnc2)c2c(C)[nH]c3ccccc23)no1 (stereo not given)	0% (inactive)
COc1ccc(S(=O)(=O)N2CCCC2C(=O)Nc2ccc(C)cc2)cc1 (stereo not given)	0% (inactive)
Cc1csc(NC(=O)Nc2cccc(Cl)c2)n1	0% (inactive)
